Data taken from PubChem BioAssay.
Values without a mark were called inactive. No rule for the calls is given here.

The molecules below were run against Pantothenate synthetase (Mycobacterium tuberculosis (strain ATCC 25618 / H37Rv)) (UniProt P9WIL5) (assay: Coupled enzyme confirmation of inhibitors against recombinant Mtb PanC (AID 375;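 also: 0% = full reaction with vehicle and 100% = no enzyme background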)). Details: coupled enzyme assay; at 10 µM, active compounds read high.
Chain of Pantothenate synthetase (Mycobacterium tuberculosis (strain ATCC 25618 / H37Rv)) (P9WIL5 whole entry, looked up): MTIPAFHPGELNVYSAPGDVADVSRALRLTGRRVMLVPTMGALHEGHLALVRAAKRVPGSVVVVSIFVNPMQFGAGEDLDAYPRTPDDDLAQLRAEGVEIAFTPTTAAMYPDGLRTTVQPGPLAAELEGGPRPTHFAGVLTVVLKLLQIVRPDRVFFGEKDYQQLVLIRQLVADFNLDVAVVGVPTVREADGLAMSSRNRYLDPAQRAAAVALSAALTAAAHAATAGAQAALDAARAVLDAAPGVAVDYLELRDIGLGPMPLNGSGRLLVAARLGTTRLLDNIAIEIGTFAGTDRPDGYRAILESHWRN
For `Cc1cc(C)cc(N(CC(=O)Nc2cccc(C)n2)S(=O)(=O)c2c(C)noc2C)c1`, the inhibition was 0%.
With `COc1cc2nc(N3CCN(C(=O)c4ccco4)CC3)nc(N)c2cc1OC` the inhibition was 2%.
Work on `Cc1cc(C(=O)CSc2nnc(-c3ccco3)o2)c(C)n1CC1COc2ccccc2O1` (stereo not given) yielded an inhibition of 0%.
With `Nn1c(Cc2ccccc2F)nnc1SCC(=O)N1CC(=O)Nc2ccccc21` the inhibition was 0%.
With `CN1CCC(=C2c3ccccc3C=Cc3ccccc32)CC1` the inhibition was 0%.
`Cc1cc(C)n(-c2nc3sc4c(c3c3nnc(SCC(N)=O)n23)CC(C)(C)OC4)n1` was tested, and the inhibition was 0%.
`CCOC(=O)c1c2n(c3ccc(O)cc13)CCCCC2` gave an inhibition of 0%.
With `Cc1ccc(NC(=O)C2CCCNC2=O)nc1` (stereo not given) the inhibition was 0%.
For `Cn1c(C(=O)OC(C(=O)NC2CCCC2)c2cccnc2)cc2sccc21` (stereo not given), the inhibition was 0%.
Molecule `O=C(CSc1nnnn1C1CCCC1)N1CCN(C(=O)c2ccco2)CC1` has an inhibition of 0%.
For `O=S(=O)(NCc1ccccn1)c1ccc2c(c1)OCCO2`, the inhibition was 0%.
Molecule `Cc1cc(=O)[nH]c(SCC(=O)NCc2ccco2)n1` has an inhibition of 0%.
`COc1cc(NC(=O)Cc2cccs2)ccc1-n1cnnn1` gave an inhibition of 10%.
`COC(=O)c1cc(Br)c(=O)n(-c2nccs2)c1` was tested, and the inhibition was 0%.
`O=C(Cc1cccs1)Nc1ccccc1C(=O)O` gave an inhibition of 4%.
For `COc1cc(OC)c(NC(=O)c2ccco2)cc1Cl`, the inhibition was 0%.
In the case of `CCOc1ccc(Cl)cc1S(=O)(=O)N1CCCC1`, the inhibition was 0%.
Work on `Cc1ccc(S(=O)(=O)N(CC(=O)N2CCC(C(N)=O)CC2)Cc2ccc(F)cc2)cc1` yielded an inhibition of 0%.
Work on `CN1C(=O)CC(N2CCC(C(N)=O)(N3CCCCC3)CC2)C1=O` (stereo not given) yielded an inhibition of 0%.
`CCC(C(=O)N1CCc2cc(OC)c(OC)cc2C1)c1ccccc1` (stereo not given) was tested, and the inhibition was 0%.
For `CC1=CC=CC2=NC(=O)CC(C)(C(=O)N(CC(=O)NC(C)C)C3CCCC3)N12` (stereo not given), the inhibition was 4%.
`CN(C)c1ccc2c(c1)OC(N)=C(C#N)C2c1cccc(F)c1` (stereo not given) showed an inhibition of 0%.
With `Cc1cc(C)cc(N2C(=O)CC(N3CCOCC3)C2=O)c1` (stereo not given) the inhibition was 0%.
`CCCN1C2=C(C(=O)CCC2)C(c2ccc(O)c(Br)c2)C2=C1CCCC2=O` gave an inhibition of 0%.
`O=C(Nc1ccc2snnc2c1)N1CCSCC1` was tested, and the inhibition was 0%.
Work on `Cc1ccc(S(=O)(=O)N2CCN(S(C)(=O)=O)C2c2ccccc2)cc1` (stereo not given) yielded an inhibition of 0%.
`COc1ccc(-c2nc(C#N)c(N3CCN(c4ccccc4)CC3)o2)cc1` showed an inhibition of 0%.
`COc1cc(C)nc(N2CCCC(C(=O)Nc3cccc(Cl)c3Cl)C2)n1` (stereo not given) was tested, and the inhibition was 0%.
`CC(C)OC(=O)CCCCCN1C(=O)CSC1=S` gave an inhibition of 1%.
With `CCOC(=O)C1CCN(C(=O)CN(c2ccc(Cl)c(C(F)(F)F)c2)S(C)(=O)=O)CC1` the inhibition was 4%.
With `Cc1c(C=NCCOCc2ccccc2)cnn1C` the inhibition was 0%.
`COc1ccc(/C=N/n2cnnc2SCc2ccc(OC)cc2)cc1` was tested, and the inhibition was 0%.
`COC(=O)c1ccccc1NC(=O)Nc1cc(C)cc(C)n1` gave an inhibition of 2%.
`C=CS(=O)(=O)c1ccc(Oc2ccc(S(=O)(=O)C=C)cc2)cc1` was tested, and the inhibition was 10%.
For `Cc1ccc(C2/C(=C(/O)c3cnn(-c4ccccc4)c3C)C(=O)C(=O)N2CCN2CCOCC2)o1` (stereo not given), the inhibition was 1%.
`CCn1ncc(C2=NOC(C(=O)NCc3ccc(Cl)cc3)C2)c1C` (stereo not given) gave an inhibition of 0%.
With `C[C@]12CCC(=O)C=C1CC[C@@H]1[C@@H]2C(=O)C[C@@]2(C)[C@H]1CC[C@]2(O)C(=O)CO` the inhibition was 0%.
`CN1CCN(CCCN2c3ccccc3Sc3ccc(C(F)(F)F)cc32)CC1` was tested, and the inhibition was 1%.
With `Brc1cccc(-c2cnc3n2CCCCC3)c1` the inhibition was 4%.
With `Cn1cc(Br)c(C(=O)NC2CCCCC2)n1` the inhibition was 4%.
